According to PubChem BioAssay (NCATS):
Results filed as inconclusive are left out. Where a call stands in place of a potency, no number is given. The source made the active and inactive calls. The call rests on the fitted dose curve; in most records, active means well fitted inhibition curve with a large enough effect; inconclusive means small, poorly fitted or top-dose-only effect; inactive means no such curve, though single readings can be large or run the other way.

Experiment: BET inhibitor-based combinations targeting novel dependencies in MECOM-rearranged (r) AML: UCSD-AML1 cell line (AID 2202235); further: nearly all actives have a fitted effect of over 40% in size
Conditions: UCSD-AML1 AML cells viability, CellTiter-Glo, 48 h; series mostly up to 46 µM
Excerpt: Ecotropic viral insertion site 1 (EVI1) is located on chromosome 3q26.2 as part of the MECOM (MDS and EVI1 complex) locus. Under normal hematopoiesis, EVI1 is a regulator of hematopoietic stem cell maintenance and self-renewal and EVI1 levels decrease as the cells differentiate. In approximately 5-10% of de novo acute myeloid leukemia (AML) EVI1 is aberrantly expressed, including Chromosomal inv(3)(q21;q26.2) or t(3;3)(q21;q26.2) alterations (MECOM-r) that account for about 50% of AML with EVI1 overexpression 31. AMLs with high levels of EVI1 have a poor prognosis and an overall survival time averaging between 10-14 months. EVI1 overexpression confers resistance in leukemia cells, highlighting the need to develop new targeted therapies for EVI1 overexpressing AMLs. Here, we performed an unbiased chemical drug screening by evaluating the single agent activity of a collection of 2,480 oncology-focused, approved and investigational drugs (NCATS Mechanism Interrogation Plates, MIPE v5.0) against a panel of seven AML cell lines. These included four MECOM-r cell-lines (AML-191, AML-194, UCSD-AML1 and HNT-34) and three non-MECOM-r AMLs (MV4-11, OCI-AML3 and SET-2). Exploiting the mechanistic redundancy built in the library, we identified target-level sensitivities in MECOM-r AML cells and relative activity as compared to other AML subtypes.
A collection of 2480 mechanistically annotated dugs (MIPE v5.0) was used to screen four 3q26.2 rearranged AML cell lines and three non-3q26.2 rearranged AML cell lines. This library purposely exploits redundancy by including multiple inhibitors of key onco-targets, while simultaneously encompassing mechanistic diversity, targeting more than 800 distinct mechanisms of action. Briefly, cells were seeded in 5 uL of growth media using a Multidrop Combi dispenser into 1536 well white polystyrene tissue culture treated plates (Corning) at a density of 500cells/well. For each cell-line, for each of the 2480 drugs in MIPE v5.0 library, an 11-point dose curve was generated via a 1536 pin-tool. Plates were incubated for 48 hr at standard incubator conditions, covered by a stainless steel gasketed lid to prevent evaporation. Cell viability was determined by luminescence based, Cell Titer Glo assay (Promega). In detail, 3 uL of Cell Titer Glo were added to each well and plates were incubated at room temperature for 15 min with a stainless-steel lid in place. Luminescence readings were taken using a Viewlux (PerkinElmer) with a 2 s exposure time per plate. Compound dose-response curves were normalized to DMSO and empty well controls on each plate. Quantitative drug activity data from dose-response curves was determined utilizing area Under the Curve (AUC) and Z-transformed AUC (Z-AUC, a mean-centering transformation applied to each individual cell-line screened).
Potency means the concentration at half of the fitted maximal effect.

Q: For `CN1CCN(C2CCN(C(=O)Nc3cc(Oc4ccc(NC(=O)C5(C(=O)Nc6ccc(F)cc6)CC5)c(F)c4)ccn3)CC2)CC1`, which Potency is on record?
A: Its Potency is 7.42 µM (active).

Q: For `CN(C)CCOc1cc(-c2cn[nH]c2)ccc1NC(=O)C1COc2ccccc2O1` (stereo not given), which Potency is on record?
A: The Potency was “inactive”.

Q: Which Potency does the source give for `CN1CCC(=C2c3ccccc3CC(=O)c3sccc32)CC1` here?
A: Its Potency is “inactive”.

Q: With `COc1cc2c(c(OC)c1OC)-c1ccc(OC)c(=O)cc1[C@@H](NC(C)=O)CC2` as the compound, how does the Potency read?
A: Its Potency is 0.0417 µM (active).

Q: Which Potency does the source give for `CC(=O)Nc1nc(C)c(-c2ccc(Cl)c(S(=O)(=O)NCCO)c2)s1` here?
A: Its Potency is 3.72 µM (active).

Q: Which Potency does the source give for `O=C(NCCCCN1CCOCC1)c1cc2ccccc2o1` here?
A: The Potency was “inactive”.

Q: With `CCNC(=O)[C@H]1O[C@@H](n2cnc3c(N)nc(NCCc4ccc(CCC(=O)O)cc4)nc32)[C@H](O)[C@@H]1O` as the compound, how does the Potency read?
A: Its Potency is “inactive”.

Q: With `COC(=O)Nc1nc2ccc(C(=O)c3cccs3)cc2[nH]1` as the compound, how does the Potency read?
A: Its Potency is 0.0833 µM (active).

Q: For `CCCCCCNC(=O)n1cc(F)c(=O)[nH]c1=O`, which Potency is on record?
A: The Potency was 7.42 µM (active).

Q: Which Potency does the source give for `CNC(=O)c1ccccc1Nc1nc(Nc2ccc3c(c2OC)CCC[C@@H](N2CCN(CCO)CC2)C3)ncc1Cl` here?
A: Its Potency is “inactive”.

Q: For `COc1ccc(CC2SC(=O)NC2=O)cc1C(=O)NCc1ccc(C(F)(F)F)cc1` (stereo not given), which Potency is on record?
A: Its Potency is “inactive”.

Q: Which Potency does the source give for `Clc1ccc(C2(c3ccc(-c4cn[nH]c4)cc3)CCNCC2)cc1` here?
A: The Potency was 18.6 µM (active).

Q: For `Cc1noc(-c2ccc(CSCCC(=O)O)cc2)c1NC(=O)OC(C)c1ccccc1Cl` (stereo not given), which Potency is on record?
A: The Potency was “inactive”.

Q: With `Cc1c(C)c2c(c(C)c1O)CCC(C)(COc1ccc(CC3SC(=O)NC3=O)cc1)O2` (stereo not given) as the compound, how does the Potency read?
A: The Potency was “inactive”.

Q: With `C[C@]12CC[C@H](O)CC1=CCC1C2CC[C@]2(C)C(n3cnc4ccccc43)=CCC12` (stereo not given in full) as the compound, how does the Potency read?
A: Its Potency is “inactive”.

Q: For `N[C@@H](CC(=O)N1CCn2c(nnc2C(F)(F)F)C1)Cc1cc(F)c(F)cc1F`, which Potency is on record?
A: The Potency was “inactive”.

Q: With `Cc1cc(Nc2cc(NC(=O)c3c(Cl)cccc3Cl)ccn2)nc(N)n1` as the compound, how does the Potency read?
A: The Potency was 0.296 µM (active).

Q: With `COc1ccc(-n2cnc3cc(C(=O)N4CCCCC4)ccc32)cc1` as the compound, how does the Potency read?
A: Its Potency is “inactive”.

Q: Which Potency does the source give for `COc1cc2c(Nc3ccc(Cl)c(Cl)c3F)ncnc2cc1OCC1C[C@@H]2CN(C)C[C@@H]2C1` (stereo not given in full) here?
A: The Potency was 9.34 µM (active).

Q: With `O=C1C[C@@H](c2ccc(O)cc2)Oc2cc(O)cc(O)c21` as the compound, how does the Potency read?
A: Its Potency is “inactive”.

Q: Which Potency does the source give for `CCCCOc1c(C(=O)c2c(F)cc(C)cc2F)cnc2n[nH]cc12` here?
A: Its Potency is 2.35 µM (active).

Q: For `CC(C)(C)c1cc(C(=O)O)c(NC(=O)Nc2ccc3[nH]ncc3c2)s1`, which Potency is on record?
A: Its Potency is “inactive”.

Q: With `Clc1ccc2nsnc2c1NC1=NCCN1` as the compound, how does the Potency read?
A: The Potency was “inactive”.

Q: Which Potency does the source give for `COc1cccc(OCCCN)c1-c1cc(Nc2cnc(C#N)cn2)n[nH]1` here?
A: The Potency was 0.0093 µM (active).

Q: Which Potency does the source give for `C=CC(=O)Nc1cccc(Sc2nc(Nc3ccc(N4CCN(C)CC4)cc3)ncc2Cl)c1` here?
A: Its Potency is 9.34 µM (active).

Q: Which Potency does the source give for `NC(=O)OCC(COC(N)=O)c1ccccc1` here?
A: The Potency was “inactive”.

Q: With `COc1ccc(Cl)c(Nc2ncnc3cc(OCC4CCN(C)CC4)c(OC)cc23)c1` as the compound, how does the Potency read?
A: The Potency was “inactive”.

Q: With `CC#C[C@@H](CC(=O)O)c1ccc(OCc2cccc(-c3ccc(C(F)(F)F)cc3)c2)cc1` as the compound, how does the Potency read?
A: The Potency was “inactive”.

Q: Which Potency does the source give for `Cc1cccc(N(C)C(=S)Oc2ccc3ccccc3c2)c1` here?
A: The Potency was “inactive”.

Q: For `Cc1cnc(Nc2ccc(OCCN3CCCC3)cc2)nc1Nc1cccc(S(=O)(=O)NC(C)(C)C)c1`, which Potency is on record?
A: The Potency was 2.35 µM (active).

Q: Which Potency does the source give for `COCCOc1nc(-c2ccc(Cl)c(Cl)c2)n(-c2ccc(NC(=O)CCl)cc2)n1` here?
A: Its Potency is 1.32 µM (active).

Q: With `O=c1[nH]c(=O)n(C2CCCO2)cc1F` (stereo not given) as the compound, how does the Potency read?
A: The Potency was “inactive”.

Q: With `O=C1CCC[C@@H]2[C@H]3CCC[N+]4([O-])CCC[C@@H](CN12)[C@@H]34` (stereo not given in full) as the compound, how does the Potency read?
A: Its Potency is “inactive”.

Q: Which Potency does the source give for `CN1c2ccccc2C(=O)N2CCc3c([nH]c4ccccc34)C21` (stereo not given) here?
A: The Potency was 1.66 µM (active).

Q: For `COc1cc(C)c(Sc2cnc(NC(=O)c3ccc(CNC(C)C(C)(C)C)cc3)s2)cc1C(=O)N1CCN(C(C)=O)CC1` (stereo not given), which Potency is on record?
A: The Potency was 14.8 µM (active).

Q: With `C#CC[C@H](c1nc2cc(Cl)ccc2c(=O)n1Nc1ccccc1)N(CCCN)C(=O)c1cccc(Cl)c1F` as the compound, how does the Potency read?
A: Its Potency is 1.05 µM (active).

Q: With `COc1nc(-c2ccc3c(c2)OCO3)n(-c2ccc(NC(=O)CSc3ccccc3)cc2)n1` as the compound, how does the Potency read?
A: The Potency was “inactive”.

Q: For `Cc1ccccc1C(=O)Nc1ccc(C(=O)N2CCCC(O)c3cc(Cl)ccc32)c(C)c1` (stereo not given), which Potency is on record?
A: Its Potency is “inactive”.

Q: Which Potency does the source give for `NC(=O)[C@@H](CCC(F)(F)F)N(Cc1ccc(-c2ncon2)cc1F)S(=O)(=O)c1ccc(Cl)cc1` here?
A: Its Potency is “inactive”.

Q: Which Potency does the source give for `CC(C)(C)OC(=O)N[C@H]1CCCCCC=C[C@@H]2C[C@@]2(C(=O)NS(=O)(=O)C2CC2)NC(=O)[C@@H]2C[C@@H](OC(=O)N3Cc4cccc(F)c4C3)CN2C1=O` here?
A: Its Potency is “inactive”.
